This is an account of results in PubChem BioAssay (EPA / NIEHS).

Inconclusive results are not listed. Active and inactive are the calls of the source. Rule for the calls: active = hit-call score of the fitted dose curve at least 0.9, where 1 is the maximum; inconclusive = response in the unintended direction; inactive = score below 0.9.

The term AC50 denotes the concentration at which the activity in the assay is half-maximal.

Retinoic acid receptor RXR-alpha (Homo sapiens), sequence (P19793 whole entry, looked up): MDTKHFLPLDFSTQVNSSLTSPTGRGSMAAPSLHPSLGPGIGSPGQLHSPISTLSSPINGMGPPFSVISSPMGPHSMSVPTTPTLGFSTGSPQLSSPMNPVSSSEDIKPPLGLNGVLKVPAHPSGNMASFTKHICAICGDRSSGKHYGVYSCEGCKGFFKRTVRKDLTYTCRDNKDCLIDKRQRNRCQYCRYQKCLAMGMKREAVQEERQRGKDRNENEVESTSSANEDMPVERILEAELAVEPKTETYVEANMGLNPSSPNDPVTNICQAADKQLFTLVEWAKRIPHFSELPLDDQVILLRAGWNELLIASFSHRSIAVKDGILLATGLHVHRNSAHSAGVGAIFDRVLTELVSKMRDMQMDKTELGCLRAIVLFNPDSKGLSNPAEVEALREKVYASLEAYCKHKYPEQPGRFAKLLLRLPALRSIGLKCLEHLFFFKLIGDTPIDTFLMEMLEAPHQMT

The target in the test is Retinoic acid receptor RXR-alpha (Homo sapiens) (UniProt P19793). In words: ATG_RXRa_TRANS: Attagene TRANS-FACTORIAL HepG2 Assay for human Retinoid X Receptor alpha (RXRa) (AID 2283012). How it is done:
ATG_TRANS is a cell-based, multiplexed-readout assay that uses HepG2, a human liver cell line, with measurements taken at 24 hours after chemical dosing in a 24-well plate.ATG_RXRa_TRANS is one of 30 assay component(s) measured or calculated from the ATG_TRANS assay. It is designed to make measurements of mRNA induction, a form of inducible reporter, as detected with fluorescence intensity signals by Reverse transcription polymerase chain reaction (RT-PCR) and Capillary electrophoresis technology.Data from the assay component ATG_RXRa_TRANS was analyzed into 1 assay endpoint. This assay endpoint, ATG_RXRa_TRANS, was analyzed in the positive analysis fitting direction relative to DMSO as the negative control and baseline of activity. Using a type of inducible reporter, measures of mRNA for gain-of-signal activity can be used to understand the reporter gene at the transcription factor-level as they relate to the gene RXRA. Furthermore, this assay endpoint can be referred to as a primary readout, because this assay has produced multiple assay endpoints where this one serves a reporter gene function. To generalize the intended target to other relatable targets, this assay endpoint is annotated to the nuclear receptor intended target family, where the subfamily is non-steroidal.
Human liver HepG2 cells are transiently transfected with multiple reporter transcription units (MRTUs) in 6-well plates using FuGene 6 reagent (Roche; 3 ml FuGene/1 mg DNA). The MRTU constructs are regulated by a cis-regulating element (promoter). […] A major difference between the CIS and TRANS system is that in CIS activities of endogenous TFs are measured, whereas the TRANS assay evaluates changes in activities of exogenous, chimeric NR-Gal4 proteins. […] At the end of 24 hour incubation, total RNA was isolated using TriZol reagent (Invitrogen). The isolated RNA is then reverse-transcribed using oligo(dT) primer and Mo-MLV reverse transcriptase (Invitrogen) with DNAse I (Ambion) treatment for 30 min. The one-tenth of the produced cDNA was amplified by PCR using Taq DNA polymerase (Invitrogen) and two reporter sequence-specific primers. The PCR products were fluorescently labeled by primer extension with 6-arboxyfluorescein (6-FAM) 5'-labeled reporter sequence-specific primer (2 min at 95 C, 20 s at 68 C and 10 min at 72 C) and these products were digested with 5U of HpaI (New England Biolabs) for 2h at 37 C. The fragments were purified using Qiaquick PCR columns (Qiagen), analyzed on an ABI 3130xL genetic analyzer (Applied Biosystems) with peak positions identified by using a set of X-rhodamine (ROX)-labeled MapMarker1000 molecular weight standards (BioVentures). The raw capillary electrophoresis data was processed using Attagraph software (Attagene).
Turning to `CCCCOC(=O)CCCCCCCCC(=O)OCCCC`, the compound was classed as inactive.

As for `Cc1cccc(C)c1O`, the outcome was inactive.

Consider `COc1cc(/C=C/C(=O)CC(=O)/C=C/c2ccc(O)c(OC)c2)ccc1O`, for which the outcome was inactive.

Turning to `CCCCc1ccc2c(n1)[C@@H](c1ccc(OC)cc1C[C@H](C)C(=O)O)[C@H](C(=O)O)[C@H]2c1ccc2c(c1)OCO2`, the compound was called inactive.

With `CCCCCCOCCO`, the outcome was inactive.

For `COc1cc(S(=O)(=O)O)c(C)cc1N=Nc1c(O)ccc2cc(S(=O)(=O)O)ccc12`, the outcome was inactive.

As for `Cc1oc(-c2ccccc2)nc1CCOc1cccc2c1ccn2CCC(=O)O`, the half-maximal activity concentration (AC50) was 44.9 µM (active).

Turning to `COc1ccc2c(c1)c(CC(=O)O)c(C)n2C(=O)c1ccc(Cl)cc1`, the compound was called inactive.

With `CCCCCCCCCCCC(=O)OC`, the compound was called inactive.

Take `COCCOC[C@H](CC1(C(=O)NC2CCC(C(=O)O)CC2)CCCC1)C(=O)Oc1ccc2c(c1)CCC2` (stereo not given in full): the call was inactive.

Regarding `O=C(N[C@@H](Cc1ccccc1)[C@@H](O)C(=O)N1C[C@@H](O)[C@@H](O)C1)c1cc2cc(Cl)ccc2[nH]1`, the call was inactive.

`CC=Cc1ccc(O)c(OC)c1`: the result was inactive.

Regarding `NCC1(Cc2noc(=O)[nH]2)CCCCC1`, the outcome was inactive.

`CCc1c(C(=O)NN2CCCCC2)nn(-c2ccc(Cl)cc2Cl)c1-c1ccc(Br)cc1`: the compound was classed as inactive.

For `Nc1nc(N)c2nc(CNc3ccc(C(=O)N[C@@H](CCC(=O)O)C(=O)O)cc3)cnc2n1`, the call was inactive.

As to `CC1(C)NC(=O)NC1=O`, the outcome was inactive.

As for `CCCCC(CC)COC(=O)CC(C(=O)OCC(CC)CCCC)S(=O)(=O)O` (stereo not given), the compound was classed as inactive.

In the case of `CC(CO)OC(C)CO` (stereo not given) (tested in a mixture with another compound), the result was inactive.

For the compound `CCOC(=O)C(C)(C)Oc1ccc(Cl)cc1`, the compound was called inactive.

As to `Nc1ccc(S(=O)(=O)c2ccc(N)cc2)cc1`, the compound was classed as inactive.

`O=c1c(O)c(-c2ccc(O)c(O)c2)oc2cc(O)cc(O)c12`: the outcome was inactive.

With `COc1cccc2c1C(=O)c1c(O)c3c(c(O)c1C2=O)C[C@@](O)(C(=O)CO)C[C@@H]3O[C@H]1C[C@H](N)[C@H](O)[C@H](C)O1`, the result was inactive.

On to `CCOC(=O)CCC(=O)OCC`, for which the compound was classed as inactive.

As for `CCOc1ccc2c(c1)C(C)=CC(C)(C)N2`, the half-maximal activity concentration (AC50) is 100 µM (active).

As to `CCCCCCCCCCCCCCCC`, the outcome was inactive.

Take `Cc1ccc(C(C)C)c(O)c1`: the result was inactive.

Consider `CN1CCN(Cc2cc(-c3ccc4[nH]c(=O)oc4c3)co2)[C@@H](c2ccc(F)cc2)C1`, for which the call was inactive.

Take `NS(=O)(=O)c1cc2c(cc1Cl)NCNS2(=O)=O`: the compound was called inactive.

As to `C1CCC(SSC2CCCCC2)CC1`, the compound was classed as inactive.

Turning to `COc1cc(C=O)ccc1O`, the outcome was inactive.

On to `Cc1cccc([N+](=O)[O-])c1C`, for which the result was inactive.

As for `Oc1ccc2c(c1)OC[C@@H](N1CCC(O)(c3ccc(F)cc3)CC1)[C@H]2O`, the compound was called inactive.

`O=c1[nH]cc(F)c(=O)[nH]1`: the result was inactive.

In the case of `CC(C)(C)c1cc(O)c(C(C)(C)C)cc1O`, the concentration at half-maximal activity (AC50) was 60.2 µM (active).

As to `C=CCc1ccc(O)c(OC)c1`, the call was inactive.

In the case of `Nc1ccc2c(c1)C(=O)c1ccccc1C2=O`, the compound was called inactive.

As for `Nc1ccccc1N`, the result was inactive.

With `CCCCCCC(=O)OCC`, the compound was classed as inactive.

For the compound `Clc1cc(Cl)c(Cl)cc1Cl`, the outcome was inactive.

`CC1=C(/C=C/C(C)=C/C=C/C(C)=C/CO)C(C)(C)CCC1`: the AC50 is 1.87 µM (active).
